# Assays:
# ETS1 [1] = target: T1, ETS1 (UniProt P14921); experiment: ETS1 binding intensity (PBM fluorescence), ETS1 alone (arbitrary fluorescence units); higher = stronger binding; conditions: ETS1 concentration 1 nM; RUNX1 concentration 0 nM
# T1 sequence: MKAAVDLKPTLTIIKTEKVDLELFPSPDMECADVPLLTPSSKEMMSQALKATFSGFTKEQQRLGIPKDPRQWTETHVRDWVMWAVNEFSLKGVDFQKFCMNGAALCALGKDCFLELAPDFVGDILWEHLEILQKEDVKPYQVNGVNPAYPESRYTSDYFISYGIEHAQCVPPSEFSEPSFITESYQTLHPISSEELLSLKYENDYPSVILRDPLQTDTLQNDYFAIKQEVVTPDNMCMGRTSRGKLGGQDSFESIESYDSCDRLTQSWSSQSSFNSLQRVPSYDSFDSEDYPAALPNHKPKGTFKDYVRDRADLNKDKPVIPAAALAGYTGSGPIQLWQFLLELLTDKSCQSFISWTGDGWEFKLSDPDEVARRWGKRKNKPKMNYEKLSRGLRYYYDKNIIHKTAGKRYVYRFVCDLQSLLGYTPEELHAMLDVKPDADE
# RUNX1 [2] = target: RUNX1 (UniProt Q01196); experiment: RUNX1 binding intensity (PBM fluorescence), RUNX1 alone (arbitrary fluorescence units); higher = stronger binding; conditions: RUNX1 concentration 2 nM; ETS1 concentration 0 nM
# Description: (§1)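 Cooperative gcPBM on 36-bp genomic probes with neighbouring ETS1 and RUNX1 sites. Recombinant human RUNX1 (2 nM) was incubated alone or with ETS1 (25 nM) and detected with anti-RUNX1 antibody plus Alexa488 secondary. Values are medians over 4 replicate spots; the RUNX1+ETS1 data were normalised to the RUNX1-only data. The probes sit in constant array flanks that are not printed.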
# ETS1 [3] = target: T1, ETS1; experiment: ETS1 binding intensity (PBM fluorescence) in presence of RUNX1, normalised to ETS1-only experiment (arbitrary fluorescence units); higher = stronger binding; conditions: ETS1 concentration 1 nM; RUNX1 concentration 25 nM
# RUNX1 [4] = target: RUNX1 (UniProt Q01196); experiment: RUNX1 binding intensity (PBM fluorescence) in presence of ETS1, normalised to RUNX1-only experiment (arbitrary fluorescence units); higher = stronger binding; conditions: RUNX1 concentration 2 nM; ETS1 concentration 25 nM
# Description: as §1
# 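Throughout, for RUNX1 binding intensity (PBM fluorescence) in presence of ETS1, normalised to RUNX1-only experiment: Full-length recombinant human ETS1 or RUNX1 bound to double-stranded 36-bp genomic probes on microarrays, detected by protein-specific primary antibody and Alexa488 secondary, spot fluorescence as median of four replicate spots.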
# 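Throughout, for RUNX1 binding intensity (PBM fluorescence), RUNX1 alone: Full-length recombinant human RUNX1 bound to double-stranded 36-bp genomic probes on a high-density microarray, scored as Alexa488 fluorescence per spot via anti-RUNX1 antibody, median of four replicate spots.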
# Sequence of RUNX1 (Q01196 whole entry): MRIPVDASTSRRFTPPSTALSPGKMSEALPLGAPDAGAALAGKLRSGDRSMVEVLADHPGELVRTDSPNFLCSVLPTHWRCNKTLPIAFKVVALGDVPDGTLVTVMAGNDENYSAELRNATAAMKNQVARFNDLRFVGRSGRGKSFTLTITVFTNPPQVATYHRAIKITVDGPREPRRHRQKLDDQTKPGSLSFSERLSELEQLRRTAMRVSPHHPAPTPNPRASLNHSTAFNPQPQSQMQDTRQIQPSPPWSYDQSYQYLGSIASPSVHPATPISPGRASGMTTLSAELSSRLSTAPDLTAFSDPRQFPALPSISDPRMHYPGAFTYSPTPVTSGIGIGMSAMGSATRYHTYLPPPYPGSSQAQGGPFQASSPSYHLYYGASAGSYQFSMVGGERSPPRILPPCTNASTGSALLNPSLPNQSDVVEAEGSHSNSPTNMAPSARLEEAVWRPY
Sequence,ETS1 binding intensity (ETS1 [1]),RUNX1 binding intensity (RUNX1 [2]),ETS1 binding intensity (ETS1 [3]),RUNX1 binding intensity (RUNX1 [4])
CTCTTCAGCAGGAAATGATGTGGTAAAACAGGGTTA,3000,856,10100,1390
CGTGTGGGAGGCCGGAAGTTGCGGCTTCATTACTCG,20400,845,51000,2710
ACACAGGAAGGACGCACGCTCCCGCCCCAACCACAT,690,901,563,1060
GCAGCTGCAAACAGGAAACCACAGCAGCGTAGCGGA,2910,962,8470,1710
GACATCTTCCGGTTGCTACAGGTTACGGCGGTTGCT,2700,778,2640,1640
AGAGTCTTTTTTCCTGAGCGTTTGCGGTTTTGACTT,430,10500,1690,19500
TTACCATCGCCCTTCCTGTGGGCTGGGAGGCCAGGT,468,754,373,1060
GAGCAAACGGAGGCAGGAAGTGGTTATGTAACTTCA,7030,810,12400,2170
CTCTTCCGCTCAGTCATCCTCAGAGGTGGTAAGACT,496,1080,387,2080
AATAAAGCTACAGACTTCCGCCCACAGGTCGCCGCT,1020,789,1280,1360
ACTTTAATAGAGTCCGGATGCGGTTAGGCTGACAGA,2670,2000,30400,7430
CGACAGAGGACACTTCCTTTTGCGGGTGGCGGCGAA,550,697,1170,1460
GCTCTTCACTTCCTGTGGCTCCCGCAGCGGCCGCCG,1920,1090,1560,2460
CTGAAACAGGAAACAGACAAAGCCACAAGGTTCGCA,1840,746,5750,1780
ACTTCACTTCCCAACCTCCCCTGTGGTTAGGTGTGG,365,1040,548,1220
ATGAACCACTTCCTGTGTGTTCCCACAGAGGTCAGG,2670,742,4320,7110
GTGGTCTCTGCCACTTCCTGTGGTGTAAACAGTCTC,2680,843,3730,2890
CAGACAGGAGGCGGATGTGGGTGGCGCAGAATGAGC,1820,688,2250,1920
CAAAGGTTAAATGCAGGATGTGGTTTCTGCAGACTC,2750,922,25400,3990
AGCCGTTTCCGGCGCTCTACCCCGCCGCAGGCCGAG,833,859,979,2300
GGCAACCTGAGCTTCCGTGTAAAACCACAGTGTGAC,372,1100,964,1290
AGCCACATCCTCCCTTAGGTCTGACCGCAGCTTAAC,381,4190,2170,5430
GCCCAATTCCCGAATCCGGTCTGCGGCGCGCTCGGG,583,768,507,1170
AGATTAGATGCAGGATGTGGTATACAAAGGCACGTT,2530,823,7140,1820
ACGGGGAAGAACGGAAGTGGTTTCCATGATGGTCTG,6420,831,9080,4470
